Among all 16,000 compounds or so, about 5,700 (36%) were called active. Not shown: some 24% with an inconclusive outcome. Some of the results follow. A number with no mark means an inactive call. Calls come from the whole dose curve; as a rule, active = well fitted curve in the direction sought with a large enough effect; inconclusive = small, poorly fitted or top-dose-only effect, or effect the other way; inactive = no such curve, though single readings can be large or run the other way.
% is set by controls: 0 for no effect and ±100 for the full control effect.

The target of the experiment is Cytochrome P450 1A2 (Homo sapiens) (UniProt P05177). As to the kind of experiment: Cytochrome panel assay with activity outcomes. The note with it: recombinant CYP, pro-luciferin dealkylation, luminescence, p450-cyp1a2; series mostly up to 57.1 µM; activity, negative = inhibition: at the top concentration.
Sequence of Cytochrome P450 1A2 (Homo sapiens) (P05177 whole entry, looked up): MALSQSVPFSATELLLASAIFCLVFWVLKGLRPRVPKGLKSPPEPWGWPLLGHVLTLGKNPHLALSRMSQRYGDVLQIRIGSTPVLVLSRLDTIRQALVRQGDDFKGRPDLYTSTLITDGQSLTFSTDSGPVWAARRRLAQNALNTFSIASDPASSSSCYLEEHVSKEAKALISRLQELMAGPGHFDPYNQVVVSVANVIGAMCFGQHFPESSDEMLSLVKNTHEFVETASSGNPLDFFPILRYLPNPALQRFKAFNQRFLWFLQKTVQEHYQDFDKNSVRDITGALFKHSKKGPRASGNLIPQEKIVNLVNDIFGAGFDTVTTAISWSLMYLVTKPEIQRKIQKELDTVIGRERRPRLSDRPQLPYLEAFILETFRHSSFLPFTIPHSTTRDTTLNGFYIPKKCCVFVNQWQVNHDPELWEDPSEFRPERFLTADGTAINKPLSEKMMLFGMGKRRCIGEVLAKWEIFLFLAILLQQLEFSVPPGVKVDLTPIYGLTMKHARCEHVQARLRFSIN
The term AC50 denotes the midpoint of the concentration-response curve, whichever way the signal moves. Turning to `Cc1noc(C)c1-c1ccc2ncnc(NCCN3CCOCC3)c2c1`, the AC50 was 15.8 µM (active).

Turning to `O=C(O)Cc1c(O)ccc2ccccc12`, the activity, negative = inhibition was -9.69% [at 11.4 µM].

Take `CC(=O)N1CCC(=O)N(C(C)C)c2ccccc21`: the “activity, negative = inhibition” value was -11.8%. Turning to `Cc1ccc(NC2c3ncccc3C(=O)N2Cc2ccc(F)cc2)cc1` (stereo not given), the AC50 is 11.2 µM (active). In the case of `COc1ccc2c(Cc3c4ccccc4cc4ccccc34)cncc2c1O`, the AC50 was 0.126 µM (active). Turning to `Cc1ccc(SCc2nnc(NC(=O)c3ccccc3)s2)cc1`, the “activity, negative = inhibition” value is -7.04%. As for `O=C(Cc1ccccc1)Nc1nc2ccc(Cl)cc2c2nc(-c3ccco3)nn12`, the AC50 is 0.2 µM (active). Regarding `CC1(C)Oc2cc(N)c([N+](=O)[O-])cc2O1`, the AC50 was 8.91 µM (active).

`O=C(O)Cc1c[nH]c2ccc(O)cc12`: the “activity, negative = inhibition” value is 6.6%. As for `CO/N=C\[C@@H](NS(=O)(=O)c1ccc(C)cc1)[C@H](C)/C=C\CC(=O)OC`, the activity, negative = inhibition is -9.25% [at 11.4 µM]. Take `OCCN1CCN(CCOc2cccc(Cl)c2)CC1`: the “activity, negative = inhibition” value is -16.3%. `COc1ccc(C(=O)COC(=O)c2ccc(NC(=O)c3ccccc3)cc2)cc1`: the “activity, negative = inhibition” value is 2.4%. In the case of `C[C@H]1CC[C@H]2C(=O)N3[C@H](c4ccc(Br)cc4)[C@@H](C)CC[C@H]3C(=O)N2[C@@H]1c1ccc(Br)cc1`, the activity, negative = inhibition was -10.6% [at 11.4 µM]. On to `Cc1ccc2c(c1)N(CCC(=O)NCC1CCCO1)C(=O)CO2` (stereo not given), for which the “activity, negative = inhibition” value was -29.1%. For the molecule `COc1ccccc1-c1cc(NCc2cnc(C)cn2)ncn1`, the half-maximal activity concentration (AC50) is 12.6 µM (active).

Regarding `COC(=O)N1CCC2(CC1)CN(c1ccccc1)C2`, the “activity, negative = inhibition” value is -5.68%. Consider `CCn1c(Cc2ccccc2)nnc1SCC(=O)NC(C)(C)C`, for which the “activity, negative = inhibition” value was -26.9%. The same measure, in the same setting: next, `COc1ccc(Nc2ncc3nc(-c4cccs4)c(=O)n(Cc4cccc(OC)c4)c3n2)cc1`: -8.5%. As for `C/C(=N\[N+](C)(C)C)c1ccc(C)c(C)c1`, the “activity, negative = inhibition” value is -16.9% [at 2.29 µM]. For the molecule `CS(=O)(=O)c1ccc([C@H](O)[C@H](CO)NC(=O)C(Cl)Cl)cc1`, the activity, negative = inhibition was -1.73% [at 25.6 µM]. `NC(N)=NC(N)=Nc1ccc(S(=O)(=O)O)cc1`: the “activity, negative = inhibition” value was -8.09% [at 11.4 µM]. Regarding `O=C(c1cc(Br)ccc1O)c1cc(Br)ccc1O`, the AC50 was 1 µM (active). The same measure, in the same setting: in the case of `c1ccc(Nc2ncnc3ccc(-c4cccnc4)cc23)cc1` it was 0.0794 µM (active). `CC1CCCC(n2c(=S)[nH]c3ccccc3c2=O)C1C` (stereo not given): the AC50 was 7.08 µM (active). In the case of `COc1ccc(-n2c(-c3cnccn3)n[nH]c2=S)cc1`, the “activity, negative = inhibition” value was 1.32%.

For the origin of these results see PubChem BioAssay AID1851 (National Center for Advancing Translational Sciences (NCATS), 2009).
